Experiment [1] addresses Gonadotropin-releasing hormone receptor (Homo sapiens) (UniProt P30968). The experiment is described as follows: Human gonadotropin-releasing hormone receptor (GnRHR) small molecule agonists, calcium flux assay in GnRHR-HEK293 cells (AID 1920063). Further: nearly all actives have a fitted effect of over 35% in size. Summed up: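 We seeded human GnRHR-expressing HEK293 cells for 18 hours, loaded them with calcium dye for an hour at 37 C, added test compounds, and recorded fluorescence intensity kinetically for three minutes.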
(In general: Calcium assays in cells follow changes in intracellular calcium, usually with a dye or a luminescent sensor.)

The target of experiment [2] is KiSS-1 receptor (Homo sapiens) (UniProt Q969F8). Description: Human kisspeptin (KISS1R) small molecule agonists, calcium flux assay in KISS1R-HEK293 cells (AID 1920064; active means well fitted activation curve with a large enough effect in the repeat runs). A digest of the protocol:
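Kinetic calcium assay, 1 s sampling over 3 min at Ex/Em 480/540, in HEK293 cells engineered with human KISS1R; compounds delivered in DMSO after 1 h dye loading.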

Experiment [3] can be described thus: G protein-coupled receptor (GPCR) small molecule agonists, calcium flux assay: HEK293 wild type cell line counter screen (AID 1920065). A digest of the protocol:
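Calcium-sensitive dye, loaded 1 h at 37 C into cells cultured 18 h, reports compound-evoked calcium release as fluorescence (Ex/Em 480/540), measured over 3 min. Agonist mode; 15-point titrations, triplicate.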

Experiment [4] is described as follows: p53 small molecule agonists, cell-based qHTS assay with human liver microsomes (AID 1963577). Summed up:
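Compounds act here after metabolic activation: human liver microsomes and NADPH, both at 0.5 mg/mL final, were co-added to p53RE-bla cells. Incubation ran 16 h at 37 C, followed by LiveBLAzer detection.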
Background: Quantitative high-throughput screening tests each substance at several concentrations.

A short description of experiment [5]: p53 small molecule agonists, cell-based qHTS assay with rat liver microsomes (AID 1963578). A digest of the protocol:
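Read-out is beta-lactamase reporter fluorescence (LiveBLAzer, 2 h, room temperature, dark) in p53RE-bla cells treated 16 h at 37 C with compound, rat liver microsomes and NADPH, both 0.5 mg/mL final.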

Experiment [6] in a line: p53 small molecule agonists, cell-based qHTS assay with human liver microsomes: qHTS cell viability counter screen (AID 1963579). Further: nearly all actives have a fitted effect of over 45% in size. Summed up:
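Cells carrying the p53 response-element beta-lactamase reporter are treated for 16 h at 37 C with test compounds in the presence of human liver microsomes and NADPH (both 0.5 mg/mL final); ATP-based CellTiter-Glo luminescence then reports viability.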

Experiment [7] in a line: p53 small molecule agonists, cell-based qHTS assay with rat liver microsomes: qHTS cell viability counter screen (AID 1963580). Further: nearly all actives have a fitted effect of over 45% in size. Summed up:
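p53RE-bla HCT-116 cells were exposed 16 h at 37 C to compounds with rat liver microsomes (0.5 mg/mL) and NADPH (0.5 mg/mL). Viability was measured in the same wells as ATP content by CellTiter-Glo luminescence.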

Experiment [8] is described as follows: p53 small molecule agonists, cell-based qHTS assay (AID 1963582; active means well fitted activation curve with a large enough effect in the signal ratio in the repeat runs, not every such curve was filed as active; the % refers to the signal ratio). A digest of the protocol: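 In this cell-based concentration-response screen, a p53 response element drives beta-lactamase; cells received DMSO-borne compounds after 5 h culture and were incubated a further 16 h before FRET substrate development.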
Experiment [9] concerns the target 5-hydroxytryptamine receptor 2A (Homo sapiens) (UniProt P28223). Description: 5-hydroxytryptamine receptor 2A (HTR2A) small molecule agonists, cell-based qHTS assay (AID 1963587). Further: nearly all actives have a fitted effect of over 30% in size. A digest of the protocol: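 CHO cells stably expressing human HTR2A, plated 18 h, loaded with calcium dye 1 h at 37 C. Agonist mode: compounds added and intracellular calcium fluorescence recorded kinetically for 2 min at 1 sec intervals.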

In experiment [10] the target is Muscarinic acetylcholine receptor M1 (Homo sapiens) (UniProt P11229). The experiment is described as follows: Cholinergic receptor muscarinic 1 (CHRM1) small molecule agonists, cell-based qHTS assay (AID 1963589). Further: nearly all actives have a fitted effect of over 35% in size. A digest of the protocol:
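Measures agonist-induced intracellular calcium rise. Stable human CHRM1 CHO line, 1 h dye load at 37 C, compounds from DMSO, kinetic fluorescence read.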

Experiment [11] is described as follows: cAMP Responsive Elements (CRE) small molecule agonists, cell-based qHTS assay (AID 1963590). Summed up: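 A CRE-responsive beta-lactamase reporter in HEK 293T cells was used. Treatment ran 3 h at 37 C; detection used LiveBLAzer B/G FRET substrate for 2 h at room temperature.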
The nature of experiment [12]: cAMP Responsive Elements (CRE) small molecule antagonists, cell-based qHTS assay (AID 1963591; active means well fitted inhibition curve with a large enough effect in the signal ratio in the repeat runs, not every such curve was filed as active; the % refers to the signal ratio). Summed up: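 HEK293T cells carrying a CRE-driven beta-lactamase reporter receive compound and NKH477 (0.25 uM final) for 3 h. Fluorescence from LiveBLAzer B/G FRET substrate is read after 2 h at room temperature.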
In experiment [13] the target is Beta-2 adrenergic receptor (Homo sapiens) (UniProt P07550). The experiment is described as follows: Adrenergic beta2 receptor (ADRB2) small molecule antagonists, cell-based qHTS assay (AID 1963592). Further: series mostly up to about 92 µM; nearly all actives have a fitted effect of over 50% in size. Summed up: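 Cells (CHO, stable ADRB2 overexpression) incubated 18-20hr at 37C; compounds added from DMSO; agonist mix (1nM isoproterenol, 100uM IBMX, 25uM Ro-20-1724) added; 0.5hr RT; d2-cAMP and anti-cAMP-cryptate added; 1hr RT; 665/615 nm read.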

Experiment [14] shares this target. The experiment is described as follows: Adrenergic beta2 receptor (ADRB2) small molecule agonists, cell-based qHTS assay (AID 1963593).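 Further: CHO cells stably overexpressing human ADRB2.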 Summed up:
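CHO cells stably over-expressing ADRB2 were plated overnight at 37C, then dosed with compounds plus a stimulation mix containing 100uM IBMX and 25uM Ro-20-1724 for 0.5hr at room temperature. cAMP was measured by HTRF competition, 1hr.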

Experiment [15] has as its target D(2) dopamine receptor (Homo sapiens) (UniProt P14416). Description: Dopamine D2 receptor (DRD2) small molecule agonists, cell-based qHTS assay (AID 1963594). Further: nearly all actives have a fitted effect of over 35% in size. A digest of the protocol: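 HEK293 cells stably expressing human DRD2, pre-treated with PDE inhibitor Ro20-1724 (0.1 mM final) and compound 10 min at room temperature, then stimulated with NKH477 (200nM […]) for 30 min. cAMP read by HTRF (665/620 nm).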

Experiment [16] shares this target. Description: Dopamine D2 receptor (DRD2) small molecule antagonists, cell-based qHTS assay (AID 1963595; active means well fitted inhibition curve with a large enough effect in the signal ratio in the repeat runs, with a control signal flat; the % refers to the signal ratio; further: potency means the concentration at half of the fitted maximal effect). Summed up:
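In this cell-based antagonist screen, compounds act for 10 min at room temperature before a 30 min challenge with 12 nM quinpirole and 200 nM NKH477. cAMP is quantified by HTRF competition in DRD2-HEK293 cells containing 0.1 mM Ro20-1724.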

Experiment [17] is described as follows: Nuclear factor erythroid 2-related factor 2/antioxidant responsive element (Nrf2/ARE) small molecule agonists: luciferase reporter gene qHTS assay in human keratinocytes (AID 1919969). Further: nearly all actives have a fitted effect of over 35% in size. For orientation: In a reporter assay the amount or activity of a reporter protein is the signal.
A short description of experiment [18]: p53 small molecule agonists, cell-based qHTS assay: qHTS cell viability counter screen (AID 1963581). Further: nearly all actives have a fitted effect of over 45% in size. A digest of the protocol:
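Following 5 h attachment, HCT-116 p53RE-bla cells took up compound for 16 h at 37 C; the reporter was read with B/G FRET substrate (2 h RT), and viability then via CellTiter-Glo ATP luminescence.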

The target in experiment [19] is 5-hydroxytryptamine receptor 2A (Homo sapiens) (UniProt P28223). The experiment is described as follows: 5-hydroxytryptamine receptor 2A (HTR2A) small molecule antagonists, cell-based qHTS assay (AID 1963586). Further: nearly all actives have a fitted effect of over 45% in size. A digest of the protocol: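 Antagonist-mode intracellular calcium assay: DOI (4 nM) added after 5 min compound pre-incubation at room temperature to dye-loaded HTR2A-CHO cells. Fluorescence followed for 3 min, sampled every second.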

The target in experiment [20] is Muscarinic acetylcholine receptor M1 (Homo sapiens) (UniProt P11229). The experiment is described as follows: Cholinergic receptor muscarinic 1 (CHRM1) small molecule antagonists, cell-based qHTS assay (AID 1963588). Further: nearly all actives have a fitted effect of over 40% in size. A digest of the protocol:
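CHRM1-CHO calcium-flux assay, antagonist mode. Cells were seeded 18 h, dye-loaded 1 h at 37 C and given compound for 5 min at RT, then acetylcholine was added at 50nM. FDSS fluorescence was read 3 min; 15 concentrations, three runs.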

Several values for one entry are separate records, joined by “and”; a condition that tells them apart may be missing. Identical values can stand only once. Records with an inconclusive call do not appear. Activity calls are given as the source filed them. Unless noted, the call rests on the fitted dose curve.

Chain of D(2) dopamine receptor (Homo sapiens) (P14416 whole entry, looked up): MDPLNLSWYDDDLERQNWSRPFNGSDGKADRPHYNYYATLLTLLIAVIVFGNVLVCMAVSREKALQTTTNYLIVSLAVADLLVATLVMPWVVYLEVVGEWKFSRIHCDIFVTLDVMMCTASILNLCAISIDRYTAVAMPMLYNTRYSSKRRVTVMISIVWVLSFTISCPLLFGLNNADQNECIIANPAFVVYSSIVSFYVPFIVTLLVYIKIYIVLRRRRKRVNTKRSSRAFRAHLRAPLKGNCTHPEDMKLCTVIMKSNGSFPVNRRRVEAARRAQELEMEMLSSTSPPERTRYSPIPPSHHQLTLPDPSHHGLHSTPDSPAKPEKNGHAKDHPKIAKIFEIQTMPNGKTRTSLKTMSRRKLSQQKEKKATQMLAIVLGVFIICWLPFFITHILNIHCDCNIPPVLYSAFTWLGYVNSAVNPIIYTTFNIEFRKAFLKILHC
Chain of Beta-2 adrenergic receptor (Homo sapiens) (P07550 whole entry, looked up): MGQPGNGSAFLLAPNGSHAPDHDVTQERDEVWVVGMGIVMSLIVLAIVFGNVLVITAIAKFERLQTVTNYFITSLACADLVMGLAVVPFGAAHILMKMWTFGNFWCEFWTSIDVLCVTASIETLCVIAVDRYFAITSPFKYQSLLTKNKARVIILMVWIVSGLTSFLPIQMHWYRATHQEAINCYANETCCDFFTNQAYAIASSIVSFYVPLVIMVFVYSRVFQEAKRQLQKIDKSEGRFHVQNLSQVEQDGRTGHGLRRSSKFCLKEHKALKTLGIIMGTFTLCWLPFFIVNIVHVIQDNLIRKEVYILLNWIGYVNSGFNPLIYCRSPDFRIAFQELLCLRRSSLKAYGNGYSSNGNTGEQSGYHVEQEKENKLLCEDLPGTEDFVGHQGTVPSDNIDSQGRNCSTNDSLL
Chain of Gonadotropin-releasing hormone receptor (Homo sapiens) (P30968 whole entry, looked up): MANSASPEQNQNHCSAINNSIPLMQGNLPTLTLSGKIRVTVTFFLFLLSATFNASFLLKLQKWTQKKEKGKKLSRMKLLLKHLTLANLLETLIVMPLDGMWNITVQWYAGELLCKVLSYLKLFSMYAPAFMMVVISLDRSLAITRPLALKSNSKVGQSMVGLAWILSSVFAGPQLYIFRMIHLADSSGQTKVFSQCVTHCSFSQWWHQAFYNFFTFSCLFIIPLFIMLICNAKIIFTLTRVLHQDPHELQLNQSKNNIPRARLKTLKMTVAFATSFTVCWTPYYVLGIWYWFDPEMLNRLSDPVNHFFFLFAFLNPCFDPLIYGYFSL
Chain of KiSS-1 receptor (Homo sapiens) (Q969F8 whole entry, looked up): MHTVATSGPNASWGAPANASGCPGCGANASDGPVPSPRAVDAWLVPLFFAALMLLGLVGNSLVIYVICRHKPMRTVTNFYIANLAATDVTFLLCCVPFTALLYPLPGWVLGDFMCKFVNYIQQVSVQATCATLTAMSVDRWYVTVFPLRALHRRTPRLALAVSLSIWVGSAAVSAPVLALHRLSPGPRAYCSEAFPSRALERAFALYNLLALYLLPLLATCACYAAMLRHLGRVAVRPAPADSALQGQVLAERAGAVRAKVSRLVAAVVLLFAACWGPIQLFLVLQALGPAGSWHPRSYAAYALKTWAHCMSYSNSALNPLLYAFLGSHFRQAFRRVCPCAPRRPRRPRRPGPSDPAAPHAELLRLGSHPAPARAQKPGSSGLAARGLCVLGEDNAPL
Chain of Muscarinic acetylcholine receptor M1 (Homo sapiens) (P11229 whole entry, looked up): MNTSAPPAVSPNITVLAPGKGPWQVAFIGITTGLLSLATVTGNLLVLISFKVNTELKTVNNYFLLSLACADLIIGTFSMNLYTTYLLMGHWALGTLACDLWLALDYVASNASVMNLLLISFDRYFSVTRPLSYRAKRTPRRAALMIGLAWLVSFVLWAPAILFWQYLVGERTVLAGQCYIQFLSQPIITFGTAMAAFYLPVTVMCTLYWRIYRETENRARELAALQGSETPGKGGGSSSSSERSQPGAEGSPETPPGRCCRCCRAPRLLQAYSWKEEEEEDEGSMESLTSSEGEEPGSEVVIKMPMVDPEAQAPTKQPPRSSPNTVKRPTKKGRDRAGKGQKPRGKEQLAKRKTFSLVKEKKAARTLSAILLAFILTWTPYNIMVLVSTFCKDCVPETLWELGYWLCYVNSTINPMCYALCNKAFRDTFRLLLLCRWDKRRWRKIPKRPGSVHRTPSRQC
Chain of 5-hydroxytryptamine receptor 2A (Homo sapiens) (P28223 whole entry, looked up): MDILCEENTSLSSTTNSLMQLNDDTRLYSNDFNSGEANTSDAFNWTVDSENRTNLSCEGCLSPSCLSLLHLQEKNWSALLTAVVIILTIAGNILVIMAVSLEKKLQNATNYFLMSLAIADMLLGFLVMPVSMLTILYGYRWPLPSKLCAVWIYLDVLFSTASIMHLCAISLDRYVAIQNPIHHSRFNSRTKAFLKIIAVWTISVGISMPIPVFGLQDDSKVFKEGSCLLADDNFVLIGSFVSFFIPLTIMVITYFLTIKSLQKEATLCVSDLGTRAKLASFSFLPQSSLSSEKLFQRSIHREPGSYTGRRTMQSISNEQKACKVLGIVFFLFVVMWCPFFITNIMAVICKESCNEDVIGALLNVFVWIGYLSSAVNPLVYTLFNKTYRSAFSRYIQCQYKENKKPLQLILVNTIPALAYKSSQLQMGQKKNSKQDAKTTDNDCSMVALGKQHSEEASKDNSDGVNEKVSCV

Consider `c1ccc2[nH]ccc2c1`, for which the Potency result in experiment [1], in [2], in experiment [3], in experiment [4], in experiment [5] and in experiment [6] was “inactive” each time. The Potency entry in experiment [7], in experiment [8], in experiment [9], in [10], in [11] and in experiment [12] was “inactive” each time. Moreover, the Potency entry in [13], in [14], in experiment [15] and in experiment [16] was “inactive” in each case.
Regarding `COc1ccc(NC(C)=O)cc1N`, the Potency result in [17], in experiment [1], in [2], in [3], in experiment [6] and in experiment [7] was “inactive” each time. For the same molecule, the Potency result in [18], in experiment [19], in experiment [9], in experiment [20], in [10] and in experiment [11] was “inactive” throughout. Besides, the Potency result in [12], in experiment [13], in experiment [15] and in experiment [16] was “inactive” in each case.
Take `O=C(O)CCCCC(=O)O`: the Potency entry in experiment [1], in experiment [2], in experiment [3], in experiment [4], in experiment [5] and in experiment [6] was “inactive” each time. In addition, the Potency result in experiment [7], in [18], in [8], in [19], in experiment [9] and in experiment [20] was “inactive” in each case. Moreover, the Potency result in experiment [10], in experiment [11], in [12], in experiment [13], in experiment [14] and in experiment [15] was “inactive” throughout. Besides, the Potency entry in experiment [16] was “inactive”.
As for `Cc1ccc([N+](=O)[O-])cc1S(=O)(=O)O`, the Potency entry in experiment [17], in experiment [1], in experiment [2], in experiment [3], in experiment [6] and in experiment [7] was “inactive” throughout. For the same molecule, the Potency entry in experiment [18], in experiment [8], in experiment [19], in experiment [9], in experiment [20] and in [10] was “inactive” throughout. For the same molecule, the Potency entry in experiment [11], in [12], in [13], in experiment [15] and in experiment [16] was “inactive” in each case.
Consider `CNC[C@H](O)c1cccc(O)c1`, for which the Potency result in [1], in experiment [2], in experiment [3], in experiment [4], in experiment [5] and in experiment [6] was “inactive” each time. Moreover, the Potency entry in experiment [7], in experiment [18], in [8], in experiment [19], in [9] and in [20] was “inactive” throughout. Besides, the Potency result in experiment [10], in [12], in experiment [13] and in experiment [15] was “inactive” throughout. The Potency in experiment [16] was 61.1 µM (active) and 29.8 µM (active).
Turning to `CCCCCCCCCCCCCCCCCC(=O)OCC(O)CO` (stereo not given), the Potency result in experiment [17], in experiment [1], in experiment [2], in experiment [3], in experiment [6] and in experiment [7] was “inactive” throughout. Further, the Potency entry in [18], in experiment [19], in experiment [20], in [10], in experiment [11] and in experiment [12] was “inactive” in each case. In addition, the Potency entry in [13], in experiment [14], in experiment [15] and in experiment [16] was “inactive” in each case.
For the molecule `CC1(C)CC(N)CC(C)(CN)C1` (stereo not given), the Potency result in [1], in experiment [2], in experiment [3], in experiment [4], in experiment [5] and in [6] was “inactive” throughout. The Potency entry in [7], in [8], in experiment [19], in experiment [9], in experiment [20] and in experiment [10] was “inactive” throughout. Besides, the Potency result in experiment [11], in [12], in [13], in experiment [15] and in experiment [16] was “inactive” throughout.
On to `CCCCCCC=O`, for which the Potency result in [2], in experiment [3], in experiment [4], in experiment [5], in [6] and in [7] was “inactive” throughout. Besides, the Potency entry in experiment [18], in experiment [8], in [19], in [9], in experiment [20] and in experiment [10] was “inactive” in each case. Also, the Potency result in [11], in [12], in experiment [13], in experiment [14], in [15] and in experiment [16] was “inactive” each time.
On to `O=C(O)c1ccccc1`, for which the Potency result in experiment [17], in [1], in experiment [2], in experiment [3], in experiment [6] and in experiment [7] was “inactive” in each case. The Potency entry in experiment [18], in experiment [8], in [11], in experiment [12], in experiment [13] and in experiment [14] was “inactive” each time. Moreover, the Potency entry in experiment [15] and in experiment [16] was “inactive” each time.

(Values after PubChem BioAssay (Tox21).)
